According to PubChem BioAssay:

Test: reversal of MRP1-mediated doxorubicin resistance, pilot screen, H69AR cells, doxorubicin co-treatment (AID 601)
Conditions: H69AR cells + 2 uM doxorubicin, CellTiter-Glo, 72 h; measured here: viability with 2 uM doxorubicin; at 10 µM; stronger effect = lower value

| SMILES | viability [%] |
| --- | --- |
| CCn1c(SCC(N)=O)nnc1-c1ccc(S(=O)(=O)N2CCN(C)CC2)cc1 | 86.6 |
| CCc1ccccc1N1C(=O)C2CC(C)=C(C)CC2C1=O (stereo not given) | 84.7 |
| CC(NC(=O)NC12CC3CC(CC(C3)C1)C2)C1CCCO1 (stereo not given) | 93.4 |
| Cc1ccc(Nc2nc(N)nc(CN3CCN(Cc4ccc5c(c4)OCO5)CC3)n2)cc1 | 79.7 |
| Cc1cc(N2CCN(C3CCCC3)CC2)n2c(nc3ccccc32)c1C#N | 63.3 |
| CC(C)OC(=O)c1cc(NC(=O)C2C3CCC(O3)C2C(=O)O)cc(C(=O)OC(C)C)c1 (stereo not given) | 89.9 |
| Cc1cc(NC(=O)CSc2nc(C3CC3)nc3sc4c(c23)CCC(C)C4)no1 (stereo not given) | 86.4 |
| O=C(CSc1nc(-c2ccco2)cc(C(F)(F)F)n1)N1CCCc2ccccc21 | 81.9 |
| O=C(CN1C(=O)CC(c2ccco2)Sc2ccccc21)Nc1ccc2c(c1)OCCO2 (stereo not given) | 75.1 |
| COc1cccc2c(=O)cc(C)n(CC(=O)Nc3ccc(C)c(C)c3)c12 | 82.1 |
| Cc1cc(NC(=O)C(C)(C)C)no1 | 83.3 |
| c1coc(CN2CN=C(Nc3nc4ccccc4s3)NC2)c1 | 96.5 |
| NNC(=O)c1ccncc1 | 93.7 |
| O=C(CCCCn1c(=O)c2ccccc2n(Cc2ccc(Cl)cc2)c1=O)NCc1ccco1 | 43 |
| Fc1cccc(NCc2cn3ccccc3n2)c1 | 89.2 |
| Cc1oncc1C(=O)Nc1ccc(C(F)(F)F)cc1 | 87.8 |
| COC(=O)Cc1cc(=O)n(-c2ccccc2)[nH]1 | 88.4 |
| Cc1ccc(-c2nn[nH]n2)cc1 | 111 |
| Cc1cc(C)n2nc[n+](C)c2n1 | 84.9 |
| CCCC1(C(=O)OC)NC(c2cc(OC)c(OC)c(OC)c2)C2C(=O)N(CC)C(=O)C21 (stereo not given) | 90.4 |

Same assay, conditions: H69AR cells, CellTiter-Glo, 72 h; compound alone cytotoxicity; at 10 µM

| SMILES | viability [%] |
| --- | --- |
| CCn1cnc2sc(C(=O)Nc3ccc4c(c3)OCO4)c(C)c2c1=O | 94 |
| CC1CC(C)CN(CC(=O)Nc2ccc(S(N)(=O)=O)cc2)C1 (stereo not given) | 84.9 |
| Cc1ccc(S(=O)(=O)N2CCN(C(=O)CSC3CCCC3)CC2)c(C)c1 | 81.6 |
| COc1ccc(C(=O)Nc2nc(C)c(C(=O)N(C)C)s2)cc1OC | 94.9 |
| C=CCOC(=O)CC(NC(=O)c1ccccc1)c1ccccc1 (stereo not given) | 105 |
| Cc1nc(Sc2cccn2C)c(C(F)(F)F)c(=O)[nH]1 | 96.3 |
| O=C(OCC(=O)c1ccccc1Br)c1ccccn1 | 86.8 |
| CCCCSc1nnc([C@H](C)NC(=O)OC(C)(C)C)o1 | 90.3 |
| CCOc1ccccc1C1N(c2ccc(F)cc2)C(=O)C2CCCN21 (stereo not given) | 99 |
| CCOc1ncccc1C(=O)Nc1ccc(Cl)cc1 | 79.8 |
| O=C(CSc1nc(N2CCCCC2)nc(N2CCCCC2)n1)Nc1nccs1 | 77.3 |
| O=C(Nc1ncnc2sc3c(c12)CCC3)c1ccco1 | 80.1 |
| CCc1nnc(SCc2cn3c(C)cc(C)nc3n2)n1N | 108 |
| O=C(c1ccco1)N1CCN(c2nc(C(F)(F)F)nc3c2nnn3Cc2ccccc2)CC1 | 73.3 |
| O=C(CSc1nnc(-c2ccccc2)o1)NC1CCCCC1 | 98.5 |
| Cn1c(Cl)cnc1C1CC(=O)c2cc(Cl)ccc2O1 (stereo not given) | 2.09 |
| C1COC(NC(C2CC2)C2CC2)=N1 | 84.9 |
| COc1ccc(C2/C(=C(/O)c3ccccc3)C(=O)C(=O)N2c2ncccn2)cc1OC (stereo not given) | 108 |
| CC(=O)SCC(=O)N=c1sc2cc(F)ccc2n1C | 93.4 |
| O=c1c2ccccc2[nH]c(=S)n1CCN1CCC(=C(c2ccc(F)cc2)c2ccc(F)cc2)CC1 | 78.8 |

| SMILES | viability [%] |
| --- | --- |
| CCn1c(SCC(N)=O)nnc1-c1ccc(S(=O)(=O)N2CCN(C)CC2)cc1 | 95.8 |
| CCc1ccccc1N1C(=O)C2CC(C)=C(C)CC2C1=O (stereo not given) | 103 |
| CC(NC(=O)NC12CC3CC(CC(C3)C1)C2)C1CCCO1 (stereo not given) | 103 |
| Cc1ccc(Nc2nc(N)nc(CN3CCN(Cc4ccc5c(c4)OCO5)CC3)n2)cc1 | 82.2 |
| Cc1cc(N2CCN(C3CCCC3)CC2)n2c(nc3ccccc32)c1C#N | 91.4 |
| CC(C)OC(=O)c1cc(NC(=O)C2C3CCC(O3)C2C(=O)O)cc(C(=O)OC(C)C)c1 (stereo not given) | 92.9 |
| Cc1cc(NC(=O)CSc2nc(C3CC3)nc3sc4c(c23)CCC(C)C4)no1 (stereo not given) | 102 |
| O=C(CSc1nc(-c2ccco2)cc(C(F)(F)F)n1)N1CCCc2ccccc21 | 84 |
| O=C(CN1C(=O)CC(c2ccco2)Sc2ccccc21)Nc1ccc2c(c1)OCCO2 (stereo not given) | 76.9 |
| COc1cccc2c(=O)cc(C)n(CC(=O)Nc3ccc(C)c(C)c3)c12 | 95.5 |
| Cc1cc(NC(=O)C(C)(C)C)no1 | 99.2 |
| c1coc(CN2CN=C(Nc3nc4ccccc4s3)NC2)c1 | 96.4 |
| NNC(=O)c1ccncc1 | 104 |
| O=C(CCCCn1c(=O)c2ccccc2n(Cc2ccc(Cl)cc2)c1=O)NCc1ccco1 | 29.6 |
| Fc1cccc(NCc2cn3ccccc3n2)c1 | 87.6 |
| Cc1oncc1C(=O)Nc1ccc(C(F)(F)F)cc1 | 97.2 |
| COC(=O)Cc1cc(=O)n(-c2ccccc2)[nH]1 | 87.9 |
| Cc1ccc(-c2nn[nH]n2)cc1 | 107 |
| Cc1cc(C)n2nc[n+](C)c2n1 | 96.4 |
| CCCC1(C(=O)OC)NC(c2cc(OC)c(OC)c(OC)c2)C2C(=O)N(CC)C(=O)C21 (stereo not given) | 88.9 |
